High-throughput results (PubChem BioAssay)
DUSP3 inh: VHR1 (DUSP3) phosphatase inhibition; P51452; recombinant VHR phosphatase, colorimetric substrate read-out; inhibition, % at 20 µM; actives 0.7% (n = 50,000); in the data active = inhibition above about 60%
Target sequence (P51452 whole entry, looked up): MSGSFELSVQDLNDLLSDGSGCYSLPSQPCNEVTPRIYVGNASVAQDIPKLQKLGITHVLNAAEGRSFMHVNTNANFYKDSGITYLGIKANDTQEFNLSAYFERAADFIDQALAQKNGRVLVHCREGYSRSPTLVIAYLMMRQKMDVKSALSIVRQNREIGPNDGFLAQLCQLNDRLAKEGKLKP
The depositor's hits bear a star. The entries come from a sample that favours hits as a whole.

SMILES	DUSP3 inh
O=C(NNc1nc(-c2ccccc2)c2cc(Br)ccc2n1)c1ccccc1Cl	2
Cc1nc2cc(-c3cccc(Cl)c3)nn2c(C)c1Cl	-23
O=C(Cn1c[n+]([N-][N+](=O)[O-])cn1)Nc1ccc(NC(=O)Cn2c[n+]([N-][N+](=O)[O-])cn2)cc1	19
CC1(C(=O)NCc2cccs2)CC1(Br)Br (stereo not drawn)	-5
CC1=C(C(=O)OCCCc2ccccc2)C(c2c(F)cccc2Cl)CC(=O)N1 (stereo not drawn)	8
Cn1c(-c2ccc(-c3nc4cnccc4n3C)cc2)nc2cnccc21	71*
CC(C)CNC(=O)COc1ccc(Br)cc1	2
CC(C)NC(=O)C1C(c2ccccc2)=C1c1ccccc1	120*
O=c1c2ccccc2[nH]c(=S)n1Cc1ccccc1	-8
CCCCOc1ccc(S(=O)(=O)n2nc(C)cc2C)cc1	-27
O=C(Nc1ccccc1C(F)(F)F)c1cccc(OCc2ccccc2)c1	114*
Cc1cc(Br)cc2c(N=NC(=O)c3cccnc3)c(O)[nH]c12	-2
O=C1NC(=S)N(c2ccc(Br)cc2)C(=O)/C1=C\c1ccc(-c2ccc([N+](=O)[O-])cc2)o1	14
COc1ccc(NC(=O)c2c(-c3c(Cl)cccc3Cl)noc2C)c([N+](=O)[O-])c1	-16
Cc1ccc(S(=O)(=O)Oc2cccc(/C=C3/SC(=S)N(Cc4ccccc4)C3=O)c2)cc1	108*
CC1=C(C(=O)OC(C)C)C(c2ccccc2Cl)CC(=O)N1 (stereo not drawn)	29
CCCC(=O)Nc1ccc(NC(=O)c2ccc(C)c([N+](=O)[O-])c2)cc1	-10
CCOC(=O)c1ccc(N2NC(=O)/C(=C/c3ccc(Cl)c([N+](=O)[O-])c3)C2=O)cc1	-9
Cn1c(=O)c2c([nH]c(=S)n2Cc2ccccc2Cl)n(C)c1=O	95*
O=C1C2C3C=CC(C2C(=O)N1Cc1ccccc1)C1C(=O)N(Cc2ccccc2)C(=O)C31 (stereo not drawn)	5
O=C(Cn1cc(/C=C2\NC(=O)NC2=O)c2ccccc21)Nc1ccccc1	-15
O=C1NC(=O)N(c2ccc(Cl)cc2)C(=O)/C1=C\c1ccc(N2CCCC2)cc1	70*
CC(C)c1ccc(N2C(=O)NC(=O)/C(=C/c3cccc([N+](=O)[O-])c3)C2=O)cc1	6
CCOC(=O)c1[nH]cnc1C(=O)Nc1ccc(Br)cc1	-22
COc1ccc(S(=O)(=O)N(CC(=O)Nc2ccc3c(c2)OCO3)c2ccc(C)cc2)cc1OC	14
SMILES	DUSP3 inh
COc1cc(/C=C/C(=O)c2c(C)cc(C)[nH]c2=O)cc(OC)c1OC	-11
O=C(Nc1cccc(Cl)c1)Nc1nnc(-c2ccccc2F)s1	-14
COc1ccc(C2CC(=O)C3=C(C2)Nc2ccccc2NC3c2ccccc2)cc1 (stereo not drawn)	23
O=C1C=C(NCc2ccc3c(c2)OCO3)CC(c2ccccc2)C1 (stereo not drawn)	101*
CCOc1ccc(N2C(=O)CC(N3CCC(C(N)=O)(N4CCCCC4)CC3)C2=O)cc1 (stereo not drawn)	-36
COC(=O)C1=C(C)NC(=O)CC1c1ccccc1C(F)(F)F (stereo not drawn)	-33
Cc1ccc(C(O)(C(=O)NCc2ccccc2)c2ccc(C)cc2)cc1	0
OC(COc1cccc(OCC(O)CN2CCCCC2)c1)CN1CCCCC1 (stereo not drawn)	4
Nc1sc(=S)nc2sc3c(c12)CCN(Cc1ccccc1)C3	72*
CC1=C(C(=O)OC(C)C)C(c2ccc(Br)cc2)C2=C(CC(c3ccc(Cl)cc3)CC2=O)N1 (stereo not drawn)	-19
O=C1CC(c2ccc(F)c(F)c2)c2cc(Br)c3ccccc3c2N1 (stereo not drawn)	6
CCOC(=O)C1=C(C)N=c2s/c(=C\c3cc4c(cc3Cl)OCO4)c(=O)n2C1c1cccs1 (stereo not drawn)	16
CC(=O)NC1=NC(=O)/C(=C/c2ccc(C)cc2)S1	-2
COc1ccc(N2Cc3ccc(C(=O)N/N=C\c4ccc(Br)cc4)cc3C2)cc1	-15
COc1cccc(C2CC(=O)Nc3c2cc(Br)c2ccccc32)c1OC (stereo not drawn)	6
O=C1CC(c2ccccc2)CC2=C1C(c1coc3ccccc3c1=O)Nc1ccccc1N2 (stereo not drawn)	112*
Cc1c(Cl)cccc1N=C1NC(=O)/C(=C/c2cccc(O)c2)S1	2
CC1(C)c2ssc(=S)c2-c2ccccc2N1C(=O)CSc1nnc(N)s1	-2
CCOc1cc(C2Nc3ccccc3NC3=C2C(=O)CC(c2ccc(OC)cc2)C3)cc(Br)c1O (stereo not drawn)	2
O=C(O)c1cccc2c1NC(c1cccc3ccccc13)C1CC=CC21 (stereo not drawn)	23
CCC(CO)N=Cc1c(O)n(-c2c(Cl)cccc2Cl)c2ccccc12 (stereo not drawn)	98*
CCCCOC(=O)c1ccc(NC(C)=O)cc1	-14
O=C(NCc1cccs1)c1cc2n(n1)C(C(F)(F)F)CC(c1cccs1)N2 (stereo not drawn)	-28
CC1=C(C(=O)OCc2ccccc2)C(c2ccc(F)c(Br)c2)CC(=O)N1 (stereo not drawn)	5
c1ccc(C2=NNC3(CCCCCCC3)S2)cc1	4
SMILES	DUSP3 inh
CCN1C(=O)/C(=C\c2cccc(OS(=O)(=O)c3ccc(C)cc3)c2)SC1=S	-3
Cc1ccc(C)c(OCc2nnc(NC(=O)c3cccs3)s2)c1	15
COC(=O)c1ccc(COc2cc3oc(=O)c4c(c3cc2Cl)CCC4)cc1	1
O=C(CSCc1ccccc1)Nc1ccc(Br)cc1C(=O)O	7
CC(=O)c1ccc(N2C(=O)C=CC2=O)cc1	84*
Cc1nc2cc(-c3ccccc3)nn2c(C)c1C	117*
O=C1N=c2ccc(Cl)cc2=C1c1sc(=S)n(Cc2ccco2)c1O	68*
CCCCCOC(=O)CSc1nnc(-c2ccccc2)o1	-14
CCC1=NN2C(=N)/C(=C/c3ccc(-c4ccc(F)c(Cl)c4)o3)C(=O)N=C2S1	-34
O=C(Nc1cccc(-c2nc3cc(Cl)ccc3o2)c1)c1ccc(Cl)cc1	-9
O=C(/C=C/c1ccccc1OC(=O)c1cccnc1)c1ccccc1	1
CSc1ccc(C2Nc3ccccc3NC3=C2C(=O)CC(c2ccc4c(c2)OCO4)C3)cc1 (stereo not drawn)	-13
COc1ccc(N2C(=O)/C(=C/c3ccc(-c4ccccc4[N+](=O)[O-])o3)C(=O)NC2=S)cc1	81*
CC(=O)Oc1ccc2c(c1)c(C(C)=O)c(C)n2-c1ccccc1	-16
COc1cc(OC)c(OC)cc1CN1CCN(Cc2cc(Br)ccc2O)CC1	0
COc1cc(C=NN2CCN(Cc3ccccc3)CC2)cc(OC)c1OC	-9
O=S(=O)(N/N=C/c1ccc(O)cc1)c1ccc(Cl)cc1	-16
COc1ccc(C2CC(=O)Nc3c2cc(Br)c2ccccc32)c(OC)c1 (stereo not drawn)	112*
COc1ccc(C2CC(=O)C3=C(C2)Nc2ccccc2NC3c2cccc(Br)c2)cc1 (stereo not drawn)	1
CCOc1ccc(Nc2nc(O)c(C3=c4cc(Br)ccc4=NC3=O)s2)cc1	-14
O=C(O)C1C2CC/C=C\CC/C=C/CCC21 (stereo not drawn)	18
C=C(CC(Cc1ccccc1)C(=O)O)c1ccccc1 (stereo not drawn)	97*
COc1ccc(/C=C(/C#N)C(=O)Nc2ccccc2)cc1	4
CC(C)C(C(=O)O)N1C(=O)/C(=C/c2ccc(C(=O)O)cc2)SC1=S (stereo not drawn)	-10
COc1ccc(/C=C2\C(=O)N(Cc3ccccc3)N=C2C)cc1	-22
Cc1ccc(N2C(=O)CC(=O)NC2=S)cc1	6
Cc1ccc(C2Nc3ccc(C(=O)c4ccccc4)cc3NC3=C2C(=O)CC(C)(C)C3)o1 (stereo not drawn)	-5
